The full data set covers some 8,800 targets. This sample favours those with a hit. About 0.5% of all pairs of compound and target were hits.
Assays:
Assay in all cases: log2 fold change, soluble protein after heating vs DMSO (PISA); higher = thermal stabilisation; K562 lysate, 10 uM; active = over 0.2 and 3.5 SD of the protein, either way, in both replicates (recomputed)
erlotinib = compound: C#Cc1cccc(Nc2ncnc3cc(OCCOC)c(OCCOC)cc23)c1 [erlotinib]
Outline: (§1)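 A 30 min treatment with 10 μM compound was applied to crude K562 extract at 1 mg/mL protein in PBS pH 7.4 with 1 mM MgCl2. Heating for 3 min spanned 48°C-58°C, after which aliquots were pooled, adjusted to 0.5% NP-40 at 4°C and spun at 21,000xg for 90 min. TMTpro 16plex LC-MS/MS of the supernatant, with channel sums equalised, gave values recorded as log-two fold change in thermal stability against solvent controls, from duplicates.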

[1] = compound: C/C(=N\NC(=O)C1=CC(=CC=C1)S(=O)(=O)N2CCOCC2)/C3=C(C=CC(=C3)Cl)O
Outline: as §1

[2] = compound: C1=CC(=CC=C1C2=NC3=C(N2)C=C(C=C3)C(=O)N)OC4=CC=C(C=C4)Cl
Outline: as §1

[3] = compound: C1=CC2=C(C=CC(=C2)/C=C\3/C(=O)NC(=NCC4=CC=CS4)S3)N=C1
Outline: as §1

[4] = compound: C1=CC2=NC=CN=C2C=C1/C=C/3\C(=O)NC(=O)S3
Outline: as §1

[5] = compound: C1=CC=C(C=C1)C2=NC(=C(N2)C3=CC=NC=C3)C4=CC(=C(C=C4)Cl)O
Outline: as §1

[6] = compound: C1=CC=C2C(=C1)C3=NNC4=CC=CC(=C43)C2=O
Outline: as §1

[7] = compound: C1CCN(C1)C(=O)NC2=CC=CC(=C2)NC3=NC=C(C(=N3)NCCC4=CN=CN4)Br
Outline: as §1

[8] = compound: C1CN(CCC1(CC2=CC=C(C=C2)Cl)N)C3=NC=NC4=C3C=CN4
Outline: as §1

IRAK-1-4 Inhibitor I = compound: C1COCCN1CCN2C3=CC=CC=C3N=C2NC(=O)C4=CC(=CC=C4)[N+](=O)[O-] [IRAK-1-4 Inhibitor I]
Outline: as §1

ibrutinib = compound: C=CC(=O)N1CCC[C@@H](n2nc(-c3ccc(Oc4ccccc4)cc3)c3c(N)ncnc32)C1 [ibrutinib]
Outline: as §1

[9] = compound: CC(=O)c1cnc2ccc(-c3cc(Cl)c(O)c(Cl)c3)nc2c1N[C@H]1CC[C@H](CN(C)C)CC1
Outline: as §1

ralimetinib = compound: CC(C)(C)Cn1c(N)nc2ccc(-c3[nH]c(C(C)(C)C)nc3-c3ccc(F)cc3)nc21 [ralimetinib]
Outline: as §1

[10] = compound: CC(C)(O)CC(=O)NCCn1ccc2ncnc(Nc3ccc(Oc4cccc(C(F)(F)F)c4)c(Cl)c3)c21
Outline: as §1

[11] = compound: CC(C)C1=C2N=C(C=C(N2N=C1)NCC3=CC=CC=C3)NCCCCCCN
Outline: as §1

[12] = compound: CC1=C(C(CC(=O)N1)C2=CC=C(C=C2)C(F)(F)F)C(=O)NC3=C(C=C4C(=C3)C=NN4)F
Outline: as §1

[13] = compound: CC1=C(C2=C(C=C1)C(=O)C3=CC=CC=C3N2CCCN)C
Outline: as §1

[14] = compound: CC1=C(C=C(C=C1)NC(=O)C2=CC(=CC=C2)C(C)(C)C#N)NC3=CC4=C(C=C3)N=CN(C4=O)C
Outline: as §1

[15] = compound: CC1=C(C=C(C=C1)NC(=O)C2=CC(=CC=C2)N(C)C)NC(=O)C3=CC=C(C=C3)O
Outline: as §1

[16] = compound: CC1=CC=C(C=C1)SC2=C3C=C(SC3=CN=C2)C(=O)N
Outline: as §1

Measured: log2 fold change

PHACTR4 isoform 2 (UniProt Q8IZ21)
inactive: erlotinib 0.003 | [1] -0.02 | [2] 0.012 | [3] -0.004 | [4] -0.021 | [5] 0.021 | [6] 0.013 | [7] -0.017 | [8] 0.052 | IRAK-1-4 Inhibitor I 0.011 | ibrutinib -0.009 | [9] -0.005 | ralimetinib -0.009 | [10] -0.047 | [11] -0.019 | [12] 0.025 | [13] -0.028 | [14] 0.021 | [15] -0.016 | [16] -0.01

PDAP1 (UniProt Q13442)
inactive: erlotinib -0.01 | [1] -0.022 | [2] 0.02 | [3] -0.005 | [4] 0.001 | [5] -0.007 | [6] 0.023 | [7] 0.016 | [8] -0.012 | IRAK-1-4 Inhibitor I 0.026 | ibrutinib -0.042 | [9] -0.012 | ralimetinib -0.002 | [10] -0.065 | [11] 0.011 | [12] -0.046 | [13] 0.043 | [14] -0.015 | [15] -0.02 | [16] -0.008

PRKAB2 (UniProt O43741)
inactive: erlotinib -0.032 | [1] -0.165 | [2] 0.096 | [3] -0.041 | [4] 0.031 | [5] 0.039 | [6] 0.153 | [7] 0.196 | [8] 0.042 | IRAK-1-4 Inhibitor I 0.24 | ibrutinib -0.041 | [9] -0.018 | ralimetinib 0.093 | [10] -0.129 | [11] -0.025 | [12] 0.086 | [13] -0.066 | [14] -0.082 | [15] 0.035 | [16] -0.008

PIK3R2 (UniProt O00459)
Chain of UniProt O00459 (O00459 whole entry, looked up): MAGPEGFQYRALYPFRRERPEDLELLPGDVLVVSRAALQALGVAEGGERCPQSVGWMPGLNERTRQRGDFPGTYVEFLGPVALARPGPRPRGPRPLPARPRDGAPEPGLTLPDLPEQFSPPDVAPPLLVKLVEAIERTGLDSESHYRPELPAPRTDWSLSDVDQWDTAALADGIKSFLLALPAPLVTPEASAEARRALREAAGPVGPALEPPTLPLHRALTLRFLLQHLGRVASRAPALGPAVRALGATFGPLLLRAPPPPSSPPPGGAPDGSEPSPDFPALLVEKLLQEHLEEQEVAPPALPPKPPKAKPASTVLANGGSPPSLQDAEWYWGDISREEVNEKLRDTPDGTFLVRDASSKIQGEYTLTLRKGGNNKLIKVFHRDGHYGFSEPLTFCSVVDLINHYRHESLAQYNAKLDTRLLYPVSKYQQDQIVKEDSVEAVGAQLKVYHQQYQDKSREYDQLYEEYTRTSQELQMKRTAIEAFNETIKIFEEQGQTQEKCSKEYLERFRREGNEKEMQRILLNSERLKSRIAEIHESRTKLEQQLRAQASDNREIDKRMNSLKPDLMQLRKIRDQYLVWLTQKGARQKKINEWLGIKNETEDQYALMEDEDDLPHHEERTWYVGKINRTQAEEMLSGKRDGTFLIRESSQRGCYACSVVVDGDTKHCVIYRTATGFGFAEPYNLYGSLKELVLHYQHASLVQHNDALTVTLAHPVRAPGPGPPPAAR
inactive: erlotinib -0.022 | [1] -0.02 | [2] -0.008 | [3] 0.097 | [4] 0.251 | [5] -0.09 | [6] 0.047 | [7] 0.068 | [8] -0.059 | IRAK-1-4 Inhibitor I -0.01 | ibrutinib -0.041 | [9] 0.242 | ralimetinib 0.11 | [10] 0.029 | [11] -0.028 | [12] 0.008 | [13] 0.01 | [14] 0 | [15] 0.07 | [16] 0.019

PIKFYVE (UniProt Q9Y2I7)
inactive: erlotinib -0.026 | [1] -0.008 | [2] -0.01 | [3] 0.005 | [4] -0.011 | [5] 0.03 | [6] -0.034 | [7] -0.039 | [8] 0.035 | IRAK-1-4 Inhibitor I -0.004 | ibrutinib 0.019 | [9] -0.012 | ralimetinib 0.011 | [10] -0.012 | [11] 0 | [12] 0.042 | [13] 0.003 | [14] -0.044 | [15] 0.016 | [16] -0.004

PLXNB2 (UniProt O15031)
Chain of UniProt O15031 (O15031 whole entry, looked up): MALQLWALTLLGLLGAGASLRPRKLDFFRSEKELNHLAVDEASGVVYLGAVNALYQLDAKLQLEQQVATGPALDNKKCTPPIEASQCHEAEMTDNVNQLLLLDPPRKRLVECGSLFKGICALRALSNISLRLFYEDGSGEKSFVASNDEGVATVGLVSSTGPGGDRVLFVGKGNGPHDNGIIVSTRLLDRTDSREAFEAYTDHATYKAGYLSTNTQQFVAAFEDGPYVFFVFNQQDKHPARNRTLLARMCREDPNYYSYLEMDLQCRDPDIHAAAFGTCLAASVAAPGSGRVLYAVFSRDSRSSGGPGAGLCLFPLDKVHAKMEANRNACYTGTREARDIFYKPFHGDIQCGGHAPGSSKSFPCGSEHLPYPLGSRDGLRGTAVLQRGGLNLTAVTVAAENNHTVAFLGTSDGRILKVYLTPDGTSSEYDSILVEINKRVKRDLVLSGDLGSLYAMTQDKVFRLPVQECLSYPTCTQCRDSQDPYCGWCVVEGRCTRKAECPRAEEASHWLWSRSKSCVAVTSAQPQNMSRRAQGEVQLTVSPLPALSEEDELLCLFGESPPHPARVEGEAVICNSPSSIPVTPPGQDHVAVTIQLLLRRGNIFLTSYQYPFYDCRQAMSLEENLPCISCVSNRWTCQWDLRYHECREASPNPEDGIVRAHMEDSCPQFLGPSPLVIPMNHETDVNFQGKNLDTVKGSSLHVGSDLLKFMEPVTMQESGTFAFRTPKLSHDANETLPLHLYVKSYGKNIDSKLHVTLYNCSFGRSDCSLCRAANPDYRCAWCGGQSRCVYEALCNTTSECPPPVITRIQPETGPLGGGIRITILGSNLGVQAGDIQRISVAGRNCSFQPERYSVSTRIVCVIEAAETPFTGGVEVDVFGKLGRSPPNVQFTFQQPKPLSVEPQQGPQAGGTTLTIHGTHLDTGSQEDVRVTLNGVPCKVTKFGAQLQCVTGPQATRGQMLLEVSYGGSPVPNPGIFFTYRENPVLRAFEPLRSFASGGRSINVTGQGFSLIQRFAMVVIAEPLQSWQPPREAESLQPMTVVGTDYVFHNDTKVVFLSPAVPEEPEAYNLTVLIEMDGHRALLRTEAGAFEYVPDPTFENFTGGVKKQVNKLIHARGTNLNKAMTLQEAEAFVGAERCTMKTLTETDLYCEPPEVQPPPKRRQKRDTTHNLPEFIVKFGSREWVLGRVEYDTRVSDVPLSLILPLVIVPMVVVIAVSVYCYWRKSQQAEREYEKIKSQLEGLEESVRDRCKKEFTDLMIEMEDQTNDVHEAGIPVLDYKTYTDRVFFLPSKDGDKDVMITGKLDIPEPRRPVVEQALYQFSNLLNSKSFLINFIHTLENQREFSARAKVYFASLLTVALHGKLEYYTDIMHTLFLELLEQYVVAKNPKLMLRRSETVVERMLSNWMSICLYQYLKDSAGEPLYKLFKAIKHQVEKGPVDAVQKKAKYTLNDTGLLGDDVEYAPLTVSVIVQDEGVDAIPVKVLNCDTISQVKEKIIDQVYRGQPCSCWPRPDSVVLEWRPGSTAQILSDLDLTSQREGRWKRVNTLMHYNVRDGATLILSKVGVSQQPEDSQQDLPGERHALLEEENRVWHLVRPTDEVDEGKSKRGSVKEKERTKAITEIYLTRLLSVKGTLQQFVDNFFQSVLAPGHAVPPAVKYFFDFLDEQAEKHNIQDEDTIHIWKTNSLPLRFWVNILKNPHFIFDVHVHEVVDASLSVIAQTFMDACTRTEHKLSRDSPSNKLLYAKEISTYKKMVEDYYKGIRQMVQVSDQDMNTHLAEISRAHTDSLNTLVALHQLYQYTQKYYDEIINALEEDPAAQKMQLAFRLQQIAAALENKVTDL
inactive: erlotinib -0.014 | [1] -0.027 | [2] -0.013 | [3] -0.04 | [4] -0.037 | [5] 0.005 | [6] -0.018 | [7] -0.017 | [8] 0.049 | IRAK-1-4 Inhibitor I 0.004 | ibrutinib 0.019 | [9] 0.016 | ralimetinib 0.035 | [10] -0.026 | [11] -0.03 | [12] 0.033 | [13] 0.006 | [14] -0.02 | [15] -0.003 | [16] -0.016

PDS5A (UniProt Q29RF7)
Chain of UniProt Q29RF7 (Q29RF7 whole entry, looked up): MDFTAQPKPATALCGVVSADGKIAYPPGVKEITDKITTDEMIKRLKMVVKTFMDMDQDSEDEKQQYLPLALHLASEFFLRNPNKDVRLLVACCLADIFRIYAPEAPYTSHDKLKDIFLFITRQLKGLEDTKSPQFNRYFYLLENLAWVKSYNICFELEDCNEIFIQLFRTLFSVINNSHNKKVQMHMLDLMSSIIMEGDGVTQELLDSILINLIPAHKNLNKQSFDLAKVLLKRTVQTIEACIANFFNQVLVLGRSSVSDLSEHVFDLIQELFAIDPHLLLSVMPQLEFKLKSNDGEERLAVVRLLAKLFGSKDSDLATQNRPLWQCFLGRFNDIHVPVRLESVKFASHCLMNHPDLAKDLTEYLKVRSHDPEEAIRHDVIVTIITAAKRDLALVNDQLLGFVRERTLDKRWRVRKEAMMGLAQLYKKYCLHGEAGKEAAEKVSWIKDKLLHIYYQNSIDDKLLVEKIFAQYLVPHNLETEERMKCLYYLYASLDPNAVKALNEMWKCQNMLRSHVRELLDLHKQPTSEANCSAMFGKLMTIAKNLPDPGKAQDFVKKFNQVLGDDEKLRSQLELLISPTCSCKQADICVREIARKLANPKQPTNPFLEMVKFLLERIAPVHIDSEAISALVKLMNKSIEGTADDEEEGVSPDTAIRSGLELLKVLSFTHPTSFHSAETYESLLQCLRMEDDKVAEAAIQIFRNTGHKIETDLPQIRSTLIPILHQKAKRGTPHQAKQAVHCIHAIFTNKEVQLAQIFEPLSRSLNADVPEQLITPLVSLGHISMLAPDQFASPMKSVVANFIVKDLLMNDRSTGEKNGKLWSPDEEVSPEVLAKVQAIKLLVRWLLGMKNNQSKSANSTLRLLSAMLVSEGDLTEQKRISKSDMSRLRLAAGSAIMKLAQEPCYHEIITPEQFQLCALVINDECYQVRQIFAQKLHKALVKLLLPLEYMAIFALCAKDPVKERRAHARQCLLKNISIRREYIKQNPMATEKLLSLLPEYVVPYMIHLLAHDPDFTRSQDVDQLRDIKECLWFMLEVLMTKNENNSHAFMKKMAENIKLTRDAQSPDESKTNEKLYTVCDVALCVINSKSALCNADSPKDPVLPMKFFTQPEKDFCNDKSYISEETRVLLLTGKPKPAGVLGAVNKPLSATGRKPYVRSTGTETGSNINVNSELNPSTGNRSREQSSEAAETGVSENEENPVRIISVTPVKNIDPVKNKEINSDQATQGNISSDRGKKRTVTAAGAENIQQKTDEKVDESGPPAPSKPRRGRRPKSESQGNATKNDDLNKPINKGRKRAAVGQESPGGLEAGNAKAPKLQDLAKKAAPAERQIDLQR
inactive: erlotinib 0.043 | [1] -0.015 | [2] -0.029 | [3] 0.052 | [4] 0.032 | [5] 0.012 | [6] -0.038 | [7] -0.005 | [8] 0.001 | IRAK-1-4 Inhibitor I -0.015 | ibrutinib 0 | [9] 0.013 | ralimetinib 0.008 | [10] -0.017 | [11] -0.029 | [12] 0.023 | [13] -0.038 | [14] 0.017 | [15] 0.031 | [16] 0.039

PDF (UniProt Q9HBH1)
Chain of UniProt Q9HBH1 (Q9HBH1 whole entry, looked up): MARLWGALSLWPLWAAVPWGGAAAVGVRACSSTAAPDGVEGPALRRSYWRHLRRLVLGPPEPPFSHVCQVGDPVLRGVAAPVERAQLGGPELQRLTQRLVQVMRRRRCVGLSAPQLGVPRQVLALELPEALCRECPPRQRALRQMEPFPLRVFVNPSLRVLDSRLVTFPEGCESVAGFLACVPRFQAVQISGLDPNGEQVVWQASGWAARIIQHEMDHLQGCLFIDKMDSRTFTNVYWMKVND
inactive: erlotinib 0.033 | [1] 0.07 | [2] -0.072 | [3] 0.005 | [4] -0.066 | [5] 0.066 | [6] -0.013 | [7] 0.047 | [8] -0.063 | IRAK-1-4 Inhibitor I 0.055 | ibrutinib 0.054 | [9] 0.016 | ralimetinib -0.014 | [10] 0.066 | [11] 0.001 | [12] 0.01 | [13] 0.07 | [14] 0.048 | [15] -0.018 | [16] 0.059

POGK (UniProt Q9P215)
inactive: erlotinib 0.052 | [1] 0.053 | [2] 0.034 | [3] -0.059 | [4] -0.023 | [5] 0.104 | [6] -0.03 | [7] 0 | [8] 0.022 | IRAK-1-4 Inhibitor I 0.025 | ibrutinib 0.051 | [9] -0.012 | ralimetinib 0.04 | [10] -0.026 | [11] -0.012 | [12] 0.018 | [13] 0.04 | [14] 0.01 | [15] -0.047 | [16] 0.027

PRKAR2A (UniProt P13861)
Chain of UniProt P13861 (P13861 whole entry, looked up): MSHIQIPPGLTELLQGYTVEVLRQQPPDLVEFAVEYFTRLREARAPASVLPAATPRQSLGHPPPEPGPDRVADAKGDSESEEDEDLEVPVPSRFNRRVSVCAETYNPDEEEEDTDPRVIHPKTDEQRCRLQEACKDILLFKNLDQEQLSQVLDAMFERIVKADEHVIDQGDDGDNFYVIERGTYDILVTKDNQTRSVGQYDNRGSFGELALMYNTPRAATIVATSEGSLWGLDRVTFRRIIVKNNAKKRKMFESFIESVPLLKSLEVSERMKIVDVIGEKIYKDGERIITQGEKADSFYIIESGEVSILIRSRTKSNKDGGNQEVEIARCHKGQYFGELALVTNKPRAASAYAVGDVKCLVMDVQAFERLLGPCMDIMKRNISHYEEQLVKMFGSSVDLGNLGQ
inactive: erlotinib 0.001 | [1] 0.032 | [2] 0.02 | [3] -0.02 | [4] -0.009 | [5] 0 | [6] -0.029 | [8] -0.212 | IRAK-1-4 Inhibitor I -0.06 | ibrutinib 0.044 | [9] -0.064 | ralimetinib 0.033 | [10] -0.032 | [11] 0.018 | [12] 0.015 | [13] 0.005 | [14] 0 | [15] 0.011 | [16] 0.036
active: [7] -0.252

PPT2 isoform 3 (UniProt Q9UMR5)
Chain of UniProt Q9UMR5 (Q9UMR5 whole entry, looked up): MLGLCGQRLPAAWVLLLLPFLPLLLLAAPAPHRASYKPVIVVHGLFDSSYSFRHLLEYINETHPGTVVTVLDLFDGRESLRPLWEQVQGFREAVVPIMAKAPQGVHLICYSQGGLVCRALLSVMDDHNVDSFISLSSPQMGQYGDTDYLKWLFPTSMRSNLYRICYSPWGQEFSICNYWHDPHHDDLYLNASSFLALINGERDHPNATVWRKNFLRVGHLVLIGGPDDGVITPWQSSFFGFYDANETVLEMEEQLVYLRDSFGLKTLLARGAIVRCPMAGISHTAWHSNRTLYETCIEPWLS
inactive: erlotinib 0.038 | [1] -0.113 | [2] 0.001 | [3] 0.014 | [4] -0.012 | [5] -0.057 | [6] 0.042 | [7] 0.01 | [8] 0.043 | IRAK-1-4 Inhibitor I 0.122 | ibrutinib 0.03 | [9] 0.068 | ralimetinib -0.001 | [10] -0.022 | [11] -0.019 | [12] -0.026 | [13] 0.002 | [14] -0.038 | [15] -0.015 | [16] -0.013

PYURF (UniProt Q96I23)
Chain of UniProt Q96I23 (Q96I23 whole entry, looked up): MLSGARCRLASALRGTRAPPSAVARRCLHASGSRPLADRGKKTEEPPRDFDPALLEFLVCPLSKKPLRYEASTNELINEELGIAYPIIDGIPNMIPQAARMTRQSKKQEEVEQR
inactive: erlotinib -0.019 | [1] 0.113 | [2] 0.117 | [3] 0.056 | [4] 0.087 | [5] -0.09 | [6] -0.108 | [7] 0.035 | [8] 0.07 | IRAK-1-4 Inhibitor I -0.086 | ibrutinib 0.189 | [9] -0.026 | ralimetinib -0.005 | [10] 0.079 | [11] 0.016 | [12] 0.058 | [13] -0.05 | [14] 0.084 | [15] 0.012 | [16] -0.026
